About 2,000 (36%) of roughly 5,500 compounds were called active. Roughly 18% stayed inconclusive and do not appear here. The list shows a part of the results. Unmarked numbers belong to inactive results. No stated cut-off is given here; in the data, active means normalized growth mostly below about 0.91 (no sharp cut-off); inconclusive means no clear call, values can overlap the other calls; inactive means mostly above about 0.92.
Test: chemical genetic growth profiling, strain panel (AID 1159580);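 further: tested at 20 µM; growth read once vehicle control cultures reached saturation at 30 °C; 1 = growth at the plate median or of vehicle wells; lower values mean less growth of the strain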
Conditions: S. cerevisiae deletion strains, growth OD
[1] = locus YAR019C, strain CDC15, active compounds read low
[2] = locus YBL105C, strain PKC1, active compounds read low
[3] = locus YBR135W, strain CKS1, active compounds read low
[4] = locus YBR136W, strain MEC1, active compounds read low
[5] = locus YBR160W, strain CDC28, active compounds read low
[6] = locus YDL017W, strain CDC7, active compounds read low
[7] = locus YDL028C, strain MPS1, active compounds read low
[8] = locus YDL101C, strain DUN1, active compounds read low
[9] = locus YDL108W, strain KIN28, active compounds read low
[10] = locus YDL132W, strain cdc53, active compounds read low
[11] = locus YDL214C, strain PRR2, active compounds read low
[12] = locus YDR052C, strain DBF4, active compounds read low
[13] = locus YDR054C, strain cdc34, active compounds read low
[14] = locus YDR226W, strain ADK1, active compounds read low
[15] = locus YDR477W, strain SNF1, active compounds read low
[16] = locus YER123W, strain YCK3, active compounds read low
[17] = locus YER133W, strain GLC7, active compounds read low
[18] = locus YFL009W, strain cdc4, active compounds read low
[19] = locus YFL029C, strain CAK1, active compounds read low
[20] = locus YFR003C, strain YPI1, active compounds read low
[21] = locus YFR019W, strain FAB1, active compounds read low
[22] = locus YFR028C, strain CDC14, active compounds read low
[23] = locus YGR040W, strain KSS1, active compounds read low
[24] = locus YGR052W, strain FMP48, active compounds read low
[25] = locus YGR092W, strain DBF2, active compounds read low
[26] = locus YHR030C, strain SLT2, active compounds read low
[27] = locus YHR079C, strain IRE1, active compounds read low
[28] = locus YHR082C, strain KSP1, active compounds read low
[29] = locus YHR205W, strain SCH9, active compounds read low
[30] = locus YIL147C, strain SLN1, active compounds read low
[31] = locus YJL095W, strain BCK1, active compounds read low
[32] = locus YJL128C, strain PBS2, active compounds read low
[33] = locus YJL157C, strain FAR1, active compounds read low
[34] = locus YJR016C, strain ILV3, active compounds read low
[35] = locus YJR066W, strain TOR1 (second series), active compounds read low
[36] = locus YJR066W, strain TOR1, active compounds read low
[37] = locus YKL048C, strain ELM1, active compounds read low
[38] = locus YKL067W, strain YNK1, active compounds read low
[39] = locus YKL101W, strain HSL1, active compounds read low
[40] = locus YKL193C, strain SDS22, active compounds read low
[41] = locus YKL203C, strain TOR2, active compounds read low
[42] = locus YLR113W, strain HOG1, active compounds read low
[43] = locus YLR133W, strain CKI1, active compounds read low
[44] = locus YLR403W, strain SFP1, active compounds read low
[45] = locus YML070W, strain DAK1, active compounds read low
[46] = locus YMR001C, strain CDC5, active compounds read low
[47] = locus YMR205C, strain PFK2 (second series), active compounds read low
[48] = locus YMR277W, strain FCP1, active compounds read low
[49] = locus YNL006W, strain LST8, active compounds read low
[50] = locus YNL020C, strain ARK1, active compounds read low
[51] = locus YNL161W, strain CBK1, active compounds read low
[52] = locus YNL183C, strain NPR1, active compounds read low
[53] = locus YNL207W, strain RIO2, active compounds read low
[54] = locus YNL222W, strain SSU72, active compounds read low
[55] = locus YNL307C, strain MCK1 (second series), active compounds read low
[56] = locus YOL078W, strain AVO1, active compounds read low
[57] = locus YOL136C, strain PFK27, active compounds read low
[58] = locus YOR061W, strain CKA2, active compounds read low
[59] = locus YOR119C, strain RIO1, active compounds read low
[60] = locus YOR231W, strain MKK1, active compounds read low
[61] = locus YOR329C, strain SCD5, active compounds read low
[62] = locus YPL031C, strain PHO85, active compounds read low
[63] = locus YPL153C, strain RAD53, active compounds read low
[64] = locus YPL204W, strain HRR25, active compounds read low
[65] = locus YPL209C, strain IPL1, active compounds read low
[66] = locus YPL256C, strain CLN2, active compounds read low
[67] = locus YPR025C, strain CCL1, active compounds read low
[68] = locus YPR106W, strain ISR1, active compounds read low
[69] = locus YPR111W, strain DBF20, active compounds read low
[70] = strain NNK1, active compounds read low
[71] = strain TSCII, active compounds read low

Structure (SMILES): O=C(NNc1ccc(F)cc1F)c1sccc1Cl
- normalized growth [1]: 0.974
- normalized growth [2]: 0.96
- normalized growth [3]: 0.978
- normalized growth [4]: 0.971
- normalized growth [5]: 0.971
- normalized growth [6]: 0.968
- normalized growth [7]: 0.975
- normalized growth [8]: 0.961
- normalized growth [9]: 0.977
- normalized growth [10]: 0.969
- normalized growth [11]: 0.924
- normalized growth [12]: 0.971
- normalized growth [13]: 0.957
- normalized growth [14]: 0.968
- normalized growth [15]: 0.927
- normalized growth [16]: 0.841
- normalized growth [17]: 0.952
- normalized growth [18]: 0.975
- normalized growth [19]: 0.962
- normalized growth [20]: 0.978
- normalized growth [21]: 0.916
- normalized growth [22]: 0.977
- normalized growth [23]: 0.912
- normalized growth [24]: 1
- normalized growth [25]: 0.879
- normalized growth [26]: 0.903
- normalized growth [27]: 0.96
- normalized growth [28]: 0.987
- normalized growth [29]: 0.925
- normalized growth [30]: 0.968
- normalized growth [31]: 0.939
- normalized growth [32]: 0.967
- normalized growth [33]: 0.926
- normalized growth [34]: 0.976
- normalized growth [35]: 0.86
- normalized growth [36]: 1.01
- normalized growth [37]: 0.927
- normalized growth [38]: 0.952
- normalized growth [39]: 0.913
- normalized growth [40]: 0.976
- normalized growth [41]: 0.985
- normalized growth [42]: 0.858 (active)
- normalized growth [43]: 0.926
- normalized growth [44]: 0.917
- normalized growth [45]: 0.904
- normalized growth [46]: 0.974
- normalized growth [47]: 0.963
- normalized growth [48]: 0.984
- normalized growth [49]: 0.989
- normalized growth [50]: 0.939
- normalized growth [51]: 0.974
- normalized growth [52]: 0.956
- normalized growth [53]: 0.975
- normalized growth [54]: 0.975
- normalized growth [55]: 0.858
- normalized growth [56]: 0.968
- normalized growth [57]: 0.908
- normalized growth [58]: 0.83
- normalized growth [59]: 0.994
- normalized growth [60]: 0.914
- normalized growth [61]: 0.97
- normalized growth [62]: 0.944
- normalized growth [63]: 0.92
- normalized growth [64]: 0.914
- normalized growth [65]: 0.967
- normalized growth [66]: 0.894
- normalized growth [67]: 0.978
- normalized growth [68]: 0.957
- normalized growth [69]: 0.953
- normalized growth [70]: 0.967
- normalized growth [71]: 0.97

Structure (SMILES): Cc1ccc(NNC(=O)c2cccs2)cc1Cl
- normalized growth [1]: 0.969
- normalized growth [2]: 0.969
- normalized growth [3]: 0.971
- normalized growth [4]: 0.974
- normalized growth [5]: 0.957
- normalized growth [6]: 0.979
- normalized growth [7]: 0.972
- normalized growth [8]: 0.968
- normalized growth [9]: 0.967
- normalized growth [10]: 0.975
- normalized growth [11]: 0.964
- normalized growth [12]: 0.976
- normalized growth [13]: 0.966
- normalized growth [14]: 0.96
- normalized growth [15]: 0.974
- normalized growth [16]: 0.897
- normalized growth [17]: 0.966
- normalized growth [18]: 0.976
- normalized growth [19]: 0.966
- normalized growth [20]: 0.976
- normalized growth [21]: 0.958
- normalized growth [22]: 0.964
- normalized growth [23]: 0.963
- normalized growth [24]: 1.01
- normalized growth [25]: 0.824
- normalized growth [26]: 0.943
- normalized growth [27]: 0.97
- normalized growth [28]: 1.03
- normalized growth [29]: 0.964
- normalized growth [30]: 0.98
- normalized growth [31]: 0.984
- normalized growth [32]: 0.963
- normalized growth [33]: 0.952
- normalized growth [34]: 0.975
- normalized growth [35]: 0.925
- normalized growth [36]: 1.03
- normalized growth [37]: 0.945
- normalized growth [38]: 0.953
- normalized growth [39]: 0.963
- normalized growth [40]: 0.968
- normalized growth [41]: 1.03
- normalized growth [42]: 0.876
- normalized growth [43]: 0.968
- normalized growth [44]: 0.929
- normalized growth [45]: 0.918
- normalized growth [46]: 0.979
- normalized growth [47]: 0.961
- normalized growth [48]: 0.974
- normalized growth [49]: 0.975
- normalized growth [50]: 0.963
- normalized growth [51]: 0.966
- normalized growth [52]: 0.979
- normalized growth [53]: 0.976
- normalized growth [54]: 0.961
- normalized growth [55]: 0.922
- normalized growth [56]: 0.972
- normalized growth [57]: 0.943
- normalized growth [58]: 0.894
- normalized growth [59]: 1.02
- normalized growth [60]: 0.914
- normalized growth [61]: 0.978
- normalized growth [62]: 0.964
- normalized growth [63]: 0.949
- normalized growth [64]: 0.959
- normalized growth [65]: 0.967
- normalized growth [66]: 0.948
- normalized growth [67]: 0.969
- normalized growth [68]: 0.973
- normalized growth [69]: 0.962
- normalized growth [70]: 0.991
- normalized growth [71]: 0.972

Structure (SMILES): Cc1cc(Cl)ccc1NNC(=O)c1sccc1Cl
- normalized growth [1]: 0.892
- normalized growth [2]: 0.912
- normalized growth [3]: 0.908
- normalized growth [4]: 0.9
- normalized growth [5]: 0.913
- normalized growth [6]: 0.915
- normalized growth [7]: 0.912
- normalized growth [8]: 0.907 (active)
- normalized growth [9]: 0.907
- normalized growth [10]: 0.928
- normalized growth [11]: 0.869
- normalized growth [12]: 0.898 (active)
- normalized growth [13]: 0.882
- normalized growth [14]: 0.894 (active)
- normalized growth [15]: 0.861
- normalized growth [16]: 0.787
- normalized growth [17]: 0.794
- normalized growth [18]: 0.893
- normalized growth [19]: 0.883
- normalized growth [20]: 0.911
- normalized growth [21]: 0.907
- normalized growth [22]: 0.894
- normalized growth [23]: 0.861
- normalized growth [24]: 0.861
- normalized growth [25]: 0.7
- normalized growth [26]: 0.152 (active)
- normalized growth [27]: 0.859
- normalized growth [28]: 0.884
- normalized growth [29]: 0.878
- normalized growth [30]: 0.913
- normalized growth [31]: 0.194 (active)
- normalized growth [32]: 0.89
- normalized growth [33]: 0.864
- normalized growth [34]: 0.898 (active)
- normalized growth [35]: 0.874
- normalized growth [36]: 0.835
- normalized growth [37]: 0.872
- normalized growth [38]: 0.861
- normalized growth [39]: 0.917
- normalized growth [40]: 0.893
- normalized growth [41]: 0.912
- normalized growth [42]: 0.779 (active)
- normalized growth [43]: 0.878
- normalized growth [44]: 0.831
- normalized growth [45]: 0.836
- normalized growth [46]: 0.894
- normalized growth [47]: 0.844
- normalized growth [48]: 0.905
- normalized growth [49]: 0.898 (active)
- normalized growth [50]: 0.885
- normalized growth [51]: 0.89 (active)
- normalized growth [52]: 0.858
- normalized growth [53]: 0.9
- normalized growth [54]: 0.896
- normalized growth [55]: 0.811
- normalized growth [56]: 0.888
- normalized growth [57]: 0.84
- normalized growth [58]: 0.876
- normalized growth [59]: 0.91
- normalized growth [60]: 0.823
- normalized growth [61]: 0.909
- normalized growth [62]: 0.861
- normalized growth [63]: 0.803
- normalized growth [64]: 0.822
- normalized growth [65]: 0.899 (active)
- normalized growth [66]: 0.803 (active)
- normalized growth [67]: 0.902
- normalized growth [68]: 0.903
- normalized growth [69]: 0.882
- normalized growth [70]: 0.897
- normalized growth [71]: 0.878 (active)
